eIF4E-4G inh = inhibitors of eIF4E and eIF4G interaction in translation initiation; TR-FRET eIF4E-eIF4GI(517-606) binding, 2 h; inhibition, % at 21.7 µM; 0.37% of 220,000 active; AID 782;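 active = inhibition above about 30%, limit read from the data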;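 note: 0% = full FRET control wells and 100% = background wells lacking eIF4GI fragment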
EP2 modulator = modulates human prostaglandin E2 receptor EP2 signaling. P43116. 0.83% of 260,000 active. induction, % at 25 µM. AID 940. EP2-expressing cells, cAMP HTRF FRET, PGE2 co-stimulation;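 active = compounds whose cAMP rise, as percent of the full-agonist control response, exceeds 60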;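 note: rat C6 glioma line stably carrying human EP2 under a CMV promoter; the protocol text gives 20 µM as final concentration; 100% = response of wells given 1 µM PGE2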
PERK inh = inhibitors of human PERK kinase; CHO PERK-DD fusion, SEAP luminescence translation reporter; inhibition, % at 5.6 µM; 0.17% of 220,000 active; AID 1416;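 active = inhibition above the mean inhibition of all tested compounds plus 3 SD, set separately per screening campaign, cut at about 2.9% in these data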;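 note: PERK kinase domain activated by AP20187 dimerizer at 100 nM; 0% = DMSO with dimerizer and 100% = rapamycin at 8.4 µM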
EP2 antag = inhibitors of human EP2 prostaglandin E2 receptor. P43116. inhibition, % at 25 µM. C6 glioma cells expressing human EP2, cAMP TR-FRET; cells stimulated with saturating PGE2. AID 1422. 0.52% of 260,000 active;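 active = percent inhibition above 40 after rounding to a whole number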;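 note: rat C6 glioma host cells with rolipram phosphodiesterase inhibitor present; the protocol text gives 20 µM as final concentration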
EP2 cAMP induct = human EP2 receptor cAMP induction, negative in counter-screens; shares compounds with EP2 modulator; C6 glioma EP2 cells, cAMP HTRF induction; plus low (about EC15) PGE2 agonist; calls only at 20 µM (by protocol); 47% of 1,300 active;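 active = cAMP induction above 50% in the main assay while under 30% in all four parallel counter assays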;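 note: rat C6 glioma cells stably expressing human EP2 receptor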
Starred values were filed as active, the others as inactive; i = inactive; · = not tested or not shown; + = active, no number; ! = not active in a repeat. Only some compounds are listed: those with a hit (about 1.8% of all), similar ones and a draw of the others.

SMILES	eIF4E-4G inh	EP2 modulator	PERK inh	EP2 antag	EP2 cAMP induct
CSc1nc(Oc2ccc(F)cc2)c2ccccc2n1	15	68*	2	12	+
COc1ccc2cc(C(=O)N3CCC(c4ccnc5nc(C(F)(F)F)nn45)CC3)[nH]c2c1	·	-6	·	·	·
CC1CCN(c2ccccc2NC(=O)c2ccc(F)cc2)CC1	8	75*	1	2	i
Cc1noc(C)c1CSc1ncnc2sc3c(c12)CCC3	-3	68*	1	5	i
CCOc1ccc(N2C(=O)c3cccnc3C2Nc2ccc(Cl)cc2)cc1 (centres undefined)	-11	23	-1	7	·
N#Cc1nc(-c2ccc(OCc3ccccc3Cl)cc2)oc1NCCCn1ccnc1	-14	-38	0	·	·
CN(/N=C/C=C/c1ccccc1)C1=NS(=O)(=O)c2ccccc21	0	82*	0	3	+
COc1ccc(NC(=O)c2sc3nc4cc(OC)c(OC)cc4cc3c2N)cc1OC	·	20	·	20	·
COc1ccc(C(=O)NCC(=O)n2nc(C)cc2C)cc1OC	5	66*	0	8	i
Cc1cc(NC(=O)c2cc(C(C)(C)C)oc2C)no1	-6	-39	-1	15	·
CC1CCc2c(sc3ncnc(SCC(=O)N4CCCC4)c23)C1 (centres undefined)	·	8	·	7	·
O=C(Nc1cc(S(=O)(=O)Nc2ccc(Cl)cc2)ccc1N1CCCCC1)c1ccc(F)cc1Cl	3	76*	-1	8	+
COc1cc2c(cc1OC)CN(c1ccc(-c3ccccc3OC)nn1)CC2	-6	65*!	-1	4	i
NC(=O)c1sc2nc3c(c(-c4ccco4)c2c1N)CCCC3	-12	22	1	6	·
COC(=O)c1cc2ccsc2n1Cc1nc(-c2ccc(OC)cc2)oc1C	-6	14	0	10	·
Cc1ccc(C(=O)CSc2nc(C(C)C)nc3ccccc23)cc1	2	34	0	6	·
CC(=O)OC[C@@]1(O)C[C@@]23CCC4c5ccoc5CC[C@]4(C)C2CC[C@@H]1C3 (some centres undefined)	·	69*	·	9	i
O=S(=O)(c1ccccc1)N(Cc1nc(-c2ccccc2)no1)C1CCCCC1	13	83*	0	15	+
C=CCn1c(CCc2cc(C(C)(C)C)c(O)c(C(C)(C)C)c2)n[nH]c1=S	-5	58	-1	7	i
CCC(c1nnnn1CC1CCCO1)N(Cc1ccco1)Cc1cc2cc(OC)ccc2[nH]c1=O (centres undefined)	·	16	·	9	·
Cc1sc2ncnc(N(C)Cc3cccs3)c2c1C	-3	52	-1	14	+
COc1cc(/C=C2\SC(=S)N(NS(=O)(=O)c3ccccc3)C2=O)ccc1O	0	10	0	16	·
COC1(C)CC2C(CC1OC(=O)c1cc([N+](=O)[O-])cc([N+](=O)[O-])c1)C2(C)C (centres undefined)	-1	72*	0	10	+
CCOP(=O)(OCC)c1nc(-c2ccc(F)cc2)oc1NCc1ccccc1	-3	72*	0	1	+
CC(Sc1ccc2ccccc2n1)C(=O)O (centres undefined)	3	97*	1	·	i
SMILES	eIF4E-4G inh	EP2 modulator	PERK inh	EP2 antag	EP2 cAMP induct
Nc1ncnc2c1ncn2C1CCCO1 (centres undefined)	·	-48	·	24	·
Nc1ncccc1OCc1cccc(C(F)(F)F)c1	0	-30	3	3	·
CCN(Cc1ccccc1)C(c1ccc(Cl)cc1)c1nnnn1C(C)(C)C (centres undefined)	10	31	2	3	·
O=c1[nH]c2ccc(Cl)cc2c(-c2ccccc2)c1N1CCOCC1	8	69*	1	5	i
CCN1C(=O)Cc2cc(S(=O)(=O)N3CCOCC3)ccc21	-2	29	-2	12	·
O=C(Nc1ccc2oc(=O)ccc2c1)c1ccc(Cl)cc1	·	-27	·	5	·
COC(=O)c1sc2ncn(Cc3cccc(C)c3)c(=O)c2c1C	·	12	·	7	·
CCCCn1c(-c2csc3c2CCCC3)n[nH]c1=S	-4	55	0	2	i
Cc1csc(NC(=O)CSc2nc(-c3ccc(Cl)cc3)cs2)n1	·	-60	·	4	·
CC(C)n1c2ccccc2c2nnc(SCC(=O)Nc3ccccc3C(=O)O)nc21	-1	73*	0	12	i
CC1C(c2ccccc2)N(C)C(c2ccccc2)C(C)C1(O)C#Cc1ccccc1 (centres undefined)	3	66*	0	18	+

Source: PubChem BioAssay (several laboratories)
